Compound activity: PubChem, National Center for Advancing Translational Sciences (NCATS)
A350 fluor: qHTS Assay for Spectroscopic Profiling in A350 Spectral Region; Compound autofluorescence, 340/450 nm, Alexa 350 dye-equivalents; active compounds read high; max dye-equivalent concentration, M; 59,000 compounds, 11% hits; AID 590, 2007; in the data active = max dye-equivalent concentration above about 10 nM; inconclusive = mostly about 1.1 nM to 9.6 nM
CRE-bla Fsk: Cell signaling CRE-BLA (Fsk stim) | CHO CRE-bla reporter (cAMP response element driving beta-lactamase), forskolin EC10, beta-lactamase ratio | Potency, µM (doses to about 38.2 µM), usual class: activators | 71,000 compounds, 2.5% hits | AID 662, 2007; active = well fitted activation curve with a large enough effect in the signal ratio, with a control signal flat, not every such curve was filed as active; inconclusive = small, poorly fitted or top-dose-only effect, or effect the other way, or a change in a side signal; the % refers to the signal ratio
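CHO CRE-bla cells, overnight plating in Opti-MEM with 0.5% dialyzed FBS; cpd titration + EC10 NKH 477, 3 h 37 °C; CCF4 2 h RT; ex 405/em 460 vs 530 ratio → %Activity, AC50.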
HADH2 inh: qHTS Assay for Inhibitors of HADH2 (Hydroxyacyl-Coenzyme A Dehydrogenase, Type II). recombinant HADH2, NADH fluorescence, beta-hydroxybutyryl-CoA. 73,000 compounds, 3.4% hits. Potency, µM (highest dose often 57.1 µM), usual class: inhibitors. AID 886, 2007; also: nearly all actives have a fitted effect of over 60% in size
Target sequence (Q99714 whole entry, looked up, one chain of several): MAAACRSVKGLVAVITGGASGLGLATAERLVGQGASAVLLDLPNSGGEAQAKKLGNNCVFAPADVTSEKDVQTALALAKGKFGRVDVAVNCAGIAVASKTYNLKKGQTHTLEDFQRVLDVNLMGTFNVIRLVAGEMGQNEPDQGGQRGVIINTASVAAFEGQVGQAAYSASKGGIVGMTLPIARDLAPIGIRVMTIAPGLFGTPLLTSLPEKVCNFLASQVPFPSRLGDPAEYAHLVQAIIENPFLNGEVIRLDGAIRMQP
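NADH fluorescence (ex 360/em 450 nm) read every 30 s for 4 min; activity taken as last-minus-first time point difference. Enzyme 20 nM, NAD+ 1 mM, beta-hydroxybutyryl-CoA 90 uM, pH 9.0 Tris buffer.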
AID923: qHTS Assay for Allosteric/Competitive Inhibitors of Caspase-1: Spectroscopic Profiling in AFC Spectral Region. 75,000 compounds, 1.1% hits. compound fluorescence, AFC spectral region (405/520 nm). Potency, µM (series often up to 57.5 µM), most hits filed as activators. AID 923, 2007
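Baseline compound fluorescence (AFC region, 405 nm ex/520 nm em) taken from the intercept of kinetic reads with 50 nM caspase-1 and 5 uM Ac-WEHD-AFC; normalized to an on-plate AFC standard curve; compounds titrated up to 57 uM.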
HSD17B inhib: qHTS Assay for Inhibitors of HSD17B4, hydroxysteroid (17-beta) dehydrogenase 4; 3-hydroxyacyl-CoA dehydrogenase type-2 (Homo sapiens), Q99714; recombinant HSD17B10, NADH fluorescence kinetic; Potency, µM (doses to about 57.1 µM), most hits filed as inhibitors; 75,000 compounds, 7.6% hits; AID 893, 2007;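 also: the protocol describes HADH2 (HSD17B10) and not the HSD17B4 of the title; nearly all actives have a fitted effect of over 70% in size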
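Enzyme plus compound, 15 min room temperature; substrate mix added (NAD+ 1 mM, beta-hydroxybutyryl-CoA 90 uM final); plates read kinetically for NADH fluorescence. HADH2 was His-tagged, E. coli-derived, 20 nM.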
4-MU autofl: qHTS Assay for Spectroscopic Profiling in 4-MU Spectral Region | max dye-equivalent concentration, M | 59,000 compounds, 11% hits | compound autofluorescence, 340/450 nm, 4-MU equivalents; active compounds read high | AID 589, 2007; in the data active = max dye-equivalent concentration above about 10 nM; inconclusive = mostly about 1.1 nM to 9.6 nM
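Compounds in 100 mM Tris, pH 8.0, sat 15 min at room temperature before fluorescence was read at 340 nm excitation/450 nm emission; a per-plate six-point 4-MU standard curve converted signals to dye-equivalent concentration at each compound concentration.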
Hits are given with their value; ! = not confirmed by another sample; [ ] = dose if it differs, or a comment. Most compounds without a hit are left out; they make up all but 14% or so of the library. Unless noted, calls follow the shape of the dose curve; as a rule, active = well fitted curve in the direction sought with a large enough effect; inconclusive = small, poorly fitted or top-dose-only effect, or another doubt; inactive = no such curve, though single readings can be large; an effect the other way counts as inactive or inconclusive.

`CCN(CC)CCNC(=O)c1ccccc1N` gave A350 fluor 1.02e-07M and 4-MU autofl 8.66e-08M.
For Cc1cnc(CNc2cc(-c3ccc4c(c3)OCO4)ncn2)cn1 the results were A350 fluor inactive, CRE-bla Fsk inconclusive, HADH2 inh inactive, AID923 inactive, HSD17B inhib inconclusive and 4-MU autofl inactive.
For O=C(OCC(=O)N1CCN(C(=O)c2ccco2)CC1)c1cc(-c2ccc(F)cc2)nc2ccccc12 the results were A350 fluor 9.9e-08M, CRE-bla Fsk inconclusive, HADH2 inh inconclusive, AID923 inactive, HSD17B inhib 32µM and 4-MU autofl 9.3e-08M.
Screening C=CCN1CCc2c(cc(O)c(O)c2Cl)[C@H](c2ccccc2)C1 returned A350 fluor inactive, CRE-bla Fsk inactive, HADH2 inh 1.3µM, AID923 inactive, HSD17B inhib 25µM and 4-MU autofl inactive.
CC1CN(S(=O)(=O)c2ccc(C(=O)Nc3sc4c(c3C(N)=O)CCN(C)C4)cc2)CC(C)O1 (centres undefined) was read as CRE-bla Fsk inactive, HADH2 inh inactive, AID923 inactive and HSD17B inhib inactive.
Screening Cc1cc(C)n(-c2ccc(C(=O)NCc3ccc4c(c3)OCO4)cc2)n1 returned A350 fluor 1.1e-08M, CRE-bla Fsk inactive, HADH2 inh inactive, AID923 inactive, HSD17B inhib inactive and 4-MU autofl inconclusive.
Cc1cc(C)n2cc(CSc3nnnn3C)nc2n1 was read as A350 fluor 1.1e-08M, CRE-bla Fsk inactive, HADH2 inh 32µM, AID923 inactive, HSD17B inhib 25µM and 4-MU autofl inconclusive.
Cc1ccsc1/C=C/C1=NCCCN1C was read as AID923 inactive and HSD17B inhib inactive.
Screening C[C@@H]1CCC[C@H](C)N1 returned A350 fluor inactive, CRE-bla Fsk inactive, HADH2 inh inactive, AID923 inactive, HSD17B inhib inactive and 4-MU autofl inactive.
`O=C(Nc1nncs1)c1ccccc1Br` gave CRE-bla Fsk inactive, HADH2 inh inactive, AID923 inactive and HSD17B inhib inactive.
`CCOC(=O)N1CCN(C(=O)Cn2ncn3nc(-c4cccs4)cc3c2=O)CC1` gave A350 fluor inactive, CRE-bla Fsk inactive, HADH2 inh inactive, AID923 inactive, HSD17B inhib 32µM and 4-MU autofl inactive.
COc1ccc2oc(=O)cc(C)c2c1 was read as A350 fluor 9.57e-08M, CRE-bla Fsk inactive, HADH2 inh inactive, AID923 inactive, HSD17B inhib 31.6µM and 4-MU autofl 1.02e-07M.
Screening Cc1ccc(C2CC(c3ccco3)n3ncnc3N2)cc1 (centres undefined) returned CRE-bla Fsk inactive, HADH2 inh inactive, AID923 inactive and HSD17B inhib inactive.
CCCC[C@@H]1C[C@H]1C(NC(=O)c1cccs1)c1ccc(C(F)(F)F)cc1 (some centres undefined) was read as CRE-bla Fsk inactive, HADH2 inh inactive, AID923 inactive and HSD17B inhib inactive.
`Cc1ccc(S(=O)(=O)N(CCO)Cc2cc3ccc(C)c(C)c3[nH]c2=O)cc1` gave A350 fluor inactive, CRE-bla Fsk inactive, HADH2 inh inactive, AID923 inactive, HSD17B inhib inconclusive and 4-MU autofl inactive.
For Cc1nc(-c2ccccc2)cc(N2CCCC2)n1 the results were CRE-bla Fsk inconclusive, HADH2 inh inactive[11.4 µM], AID923 inactive and HSD17B inhib inactive.
For Nc1cc(-c2ccncc2)c[nH]c1=O the results were A350 fluor 1.2e-08M, CRE-bla Fsk inactive, HADH2 inh inconclusive, AID923 inactive, HSD17B inhib 10µM! and 4-MU autofl 1.2e-08M.
Nc1ncnc2c1nc(-c1ccccc1)n2[C@H]1O[C@@H](CO)[C@@H](O)[C@H]1O was read as A350 fluor inactive, CRE-bla Fsk inconclusive, HADH2 inh inactive[11.4 µM], AID923 inactive[11.5 µM], HSD17B inhib inconclusive and 4-MU autofl inactive.
Cc1cc(C)n2cc(CSc3nnc(N)s3)nc2n1 was read as A350 fluor inactive, CRE-bla Fsk inactive, HADH2 inh inactive, AID923 inactive, HSD17B inhib inconclusive and 4-MU autofl inactive.
For Cc1cc(C(=O)NCc2ccccc2)c(=O)[nH]c1C the results were CRE-bla Fsk inactive, HADH2 inh inactive, AID923 inactive and HSD17B inhib 31.6µM.
CC(NC(=O)c1ccc(=O)oc1)c1ccccc1 (centres undefined) was read as A350 fluor 2.1e-08M and 4-MU autofl 1.98e-08M.
Screening CN1CSC2=C(C#N)C(c3cccc(OCc4ccccc4)c3)CC(=O)N2C1 (centres undefined) returned CRE-bla Fsk inconclusive, HADH2 inh 1.3µM, AID923 inactive and HSD17B inhib 25µM.
Screening CCOC(=O)c1c(NC(=O)OC)sc(C(=O)N(C)C)c1C returned CRE-bla Fsk 4µM, HADH2 inh inactive[11.4 µM], AID923 inactive and HSD17B inhib inactive.
COc1ccc(-c2cc(OC)c3c(C)oc(C)c3c(=O)c2)cc1OC was read as A350 fluor inactive, CRE-bla Fsk 13µM, HADH2 inh inactive, AID923 inactive, HSD17B inhib inactive and 4-MU autofl inactive.
CCc1nnc(SCc2ccc(OC)c(Br)c2)n1N was read as CRE-bla Fsk inconclusive, HADH2 inh inactive[11.4 µM], AID923 inactive and HSD17B inhib inactive.
COc1ccccc1CCn1c(=O)c(CCc2ccccc2)nc2cncnc21 was read as A350 fluor inactive, CRE-bla Fsk inconclusive, HADH2 inh inactive, AID923 inactive, HSD17B inhib inactive and 4-MU autofl inactive.
Screening CCOC(=O)c1c(NC(=O)CN2CCOCC2)sc2c1CCCC2 returned A350 fluor inactive, CRE-bla Fsk 13µM, HADH2 inh inactive, AID923 inactive, HSD17B inhib inactive and 4-MU autofl inactive.
